This is part of a sample that, as a whole, favours compounds with a hit. Of some 83,000 tested, about 20% had one in any assay.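 Interpretation: 100, growth as untreated; towards 0, rising growth inhibition; 0, no net growth; 0 to -100, cell death. Compounds scoring below 10 were considered active.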 Values without a mark were called inactive. The source made the active and inactive calls.
System: SR leukemia
Assay: NCI-60 one-dose screen, 48 h (100 = growth as untreated, 0 = no growth, -100 = all killed)
Conditions: 10 µM unless noted
Description: Growth inhibition of the SR human tumor cell line is measured as a screen for anti-cancer activity. Cells are grown in 96 well plates and exposed to the test compound for 48 hours. Compounds are tested at a single concentration, which is 10^-5 M for most compounds. The reported endpoint is percent growth (GI% or GIPRCNT), where numbers from 0 - 100% represent growth inhibition, and numbers from -100% - 0 represent cell death. For example, a value of 40 represents 60% growth inhibition. A value of 0 means no net growth occurred over the course of the experiment. A value of -40 indicates 40% of cells at the beginning of the experiment died by the end of the experiment. A value of -100 means all cells are dead at the end of the experiment.
NCI-60 Human Tumor Cell Lines Screen was performed using the standard one-dose NCI protocol, which is described in more detail at https://dtp.cancer.gov/discovery_development/nci-60/default.htm.
Compounds with GIPRCNT values below 10 were considered active. Activity score was based on GIPRCNT using the following formula: […]
Score is 0 for GIPRCNT values of 100 or above, 50 for GIPRCNT values of 0, and 100 for GIPRCNT values of -100.

SMILES | growth
COc1cc(OC)c2c(c1Cl)O[C@]1(C2=O)C(OCc2ccccc2)=CC(=O)C[C@H]1C | 7.41% (active)
N#Cc1ccc(-c2csc(Nc3ccc4nc5n(c(=O)c4c3)CCC5)n2)cc1 | 93.6%
Cc1ccc2c(c1)C(=O)/C(=C\Nc1ccc(C(N)=O)cc1)C(O)O2 (stereo not given) | 97.1%
COC(=O)C1=CCC(n2cnc3c(N)ncnc32)O1 (stereo not given) | 102%
COc1ccc(NS(=O)(=O)N2CCCCC2)cc1 | 95.3%
CCN(CC)CCNCC(=O)Oc1ccc(/C=C/C(=O)CC(=O)/C=C/c2ccc(OC(=O)CNCCN(CC)CC)c(OC)c2)cc1OC | -1.72% (active)
CCC(=O)Nc1cc2c(cc1Cl)-c1ccccc1C2 | 101%
Nc1nc2c(c(=O)[nH]1)C1(C(=O)Nc3ccccc31)c1c(nc(N)[nH]c1=O)N2 | 111%
C1=C(Cc2ccccc2)n2cnc3ncnc(c32)S1 | 36.8%
COc1ccc(C(=O)COc2cccc(/C=C3\COc4ccc5ccccc5c4C3=O)c2)cc1 | 35%
COc1cc(/C=C/C(=O)C(C(=O)/C=C/c2ccc(OC(=O)CCNC34CC5CC(CC(C5)C3)C4)c(OC)c2)C(=O)CCNC23CC4CC(CC(C4)C2)C3)ccc1OC(=O)CCNC12CC3CC(CC(C3)C1)C2 (stereo not given) | -48.6% (active)
COc1cc(C2CC(C3C(=O)N(C)C(=O)N(C)C3=O)=NN2C=O)cc(OC)c1OC (stereo not given) | 105%
Cc1sc2nc(NCc3ccccc3)[nH]c(=O)c2c1C | 14.4%
COc1ccc(C2=NN(C=O)C(c3cccc(Nc4ccnc5cc(Cl)ccc45)c3)C2)cc1 (stereo not given) | 12.6%
COc1c(O)cc2c(c1CC=C(C)C)OC(=O)c1c(cc(O)c(CC=C(C)C)c1O)O2 | -21.4% (active)
CN(C)c1ccc(-c2nc3ncc(Br)cc3o2)cc1 | 94.4%
Nc1ccccc1C#Cc1ccccc1C#Cc1ccc(OCCCCCCOc2ccc(C#Cc3ccccc3C#Cc3ccccc3N)cc2)cc1 | 94.7%
COc1cnc2c(c1)C(=O)c1c-2n(CCCn2ccnc2)c(=O)c2cc(F)ccc12 | -25% (active)
Cc1ccc(/C=C(/C#N)n2nnc3ncccc32)cc1 | 15.2%
Cn1c(N2N=C(c3ccc(Cl)cc3)CC2c2ccccc2)nc(-c2ccccc2)c(C#N)c1=O (stereo not given) | 58.8%

SMILES | growth
O=c1c2ccccc2c2nccn2c2cc(Cl)ccc12 | 11%
O=C(COc1cccc(/C=C2\Oc3ccc4ccccc4c3C2=O)c1)c1ccc([N+](=O)[O-])cc1 | 3.73% (active)
CC(=O)c1nn(-c2ccccc2)c(=Nc2ccccc2)cc1C | 99.3%
COc1ccc2c(c1)C(=Nc1cc(OC)c(OC)c(OC)c1)C(=O)N2 | 75.4%
Cc1cnc2nc(-c3ccc(N(C)C)cc3)cn2c1 | 100%
O=C(Nc1nc2c(C(F)(F)F)cccc2s1)c1cc(Cl)ccc1O | 7.18% (active)
CC(=O)c1ccccc1NC(=O)C(C)(c1ccccc1)c1ccccc1 | 65.9%
CSc1nc(N)c2c(n1)N(C)C=NS2(=O)=O | 102%
CCOC(=O)Nc1ccc2c3c(cccc13)-c1ccccc1-2 | 13.6%
N#Cc1c(-c2ccccc2)cc(-c2ccccc2)n(CCCC(=O)O)c1=O | 91.8%
Cc1cc(Br)c(C)cc1Br | 83.7%
CCOC(=O)Nc1cc(-c2ccc(C)c(NS(C)(=O)=O)c2)nn2c(C)nnc12 | 24.9%
C[C@]12CC[C@H](O)CC1=CC[C@@H]1[C@@H]2CC[C@]2(C)C(c3cccnc3)=CC[C@@H]12 | 0.438% (active)
Cc1ccccc1NC(=O)NC(CC(N)=O)c1ccc2c(c1)nc(-c1cccc(Oc3ccc(C(C)(C)C)cc3)c1)n2CCCN1CCCCC1C (stereo not given) | -33.9% (active)
O=C(/C=C(\Nc1ccccc1)c1ccccc1)c1cn(-c2ccc([N+](=O)[O-])cc2)nn1 | 69.4%
CN1CCN(c2nc3scc(-c4ccccc4)c3c(=O)[nH]2)CC1 | 94.1%
C=C1CCC2C(C)(COC(=O)CC)C(OC(=O)CC)CCC2(C)C1C/C=C1/C(=O)OCC1OC(=O)CC (stereo not given) | -23% (active)
O=[N+]([O-])c1ccc2[nH]cc(-c3c4ccccc4cc4[nH]c5ccc([N+](=O)[O-])cc5c34)c2c1 | 10.2%
COCCCNS(=O)(=O)c1ncnc2nc[nH]c12 | 108%
CCCCNCCCN(CCCC)CCCNCCCC | 108%

From PubChem BioAssay (NCI)
